# From PubChem BioAssay (NCI)
# The panel holds about 83,000 compounds, 20% with a hit somewhere; the sample as a whole holds those more often.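 Step 1: grow cells in 96-well plates. Step 2: add test compound at a single concentration. Step 3: incubate 48 h. Step 4: record percent growth.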 Unmarked numbers belong to inactive results. Calls of active or inactive are those of the source. The calls were made as follows: active = growth percent below 10; inactive = the rest.
# Tests used:
# Assay in all cases: NCI-60 one-dose screen, 48 h (100 = growth as untreated, 0 = no growth, -100 = all killed)
# Conditions in all cases: 10 µM unless noted
# HCT-15 colon = system: HCT-15 colon
# HT29 colon = system: HT29 colon
# SNB-75 CNS = system: SNB-75 CNS
# SNB-19 CNS = system: SNB-19 CNS
# PC-3 prostate = system: PC-3 prostate
# SK-MEL-5 melanoma = system: SK-MEL-5 melanoma
# UACC-62 melanoma = system: UACC-62 melanoma
# LOX IMVI melanoma = system: LOX IMVI melanoma
# SK-MEL-28 melanoma = system: SK-MEL-28 melanoma
# U251 CNS = system: U251 CNS
SMILES,growth (HCT-15 colon),growth (HT29 colon),growth (SNB-75 CNS),growth (SNB-19 CNS),growth (PC-3 prostate),growth (SK-MEL-5 melanoma),growth (UACC-62 melanoma),growth (LOX IMVI melanoma),growth (SK-MEL-28 melanoma),growth (U251 CNS)
O=C1/C(=C/c2ccc(Cl)c(Cl)c2)CN(C(=O)C(Cl)Cl)C/C1=C\c1ccc(Cl)c(Cl)c1,-62.1% (active),-4.7% (active),-70.7% (active),-93.7% (active),-45.6% (active),-79.4% (active),-46.9% (active),-91.7% (active),-64.4% (active),
CCN(CC)c1ccc(/C=C/C(=O)c2ccc(Nc3nc(Nc4ccccc4)nc(Nc4ccccc4)n3)cc2)cc1,32.4%,49.8%,26.8%,67.5%,34.1%,40.7%,54.8%,,65.6%,
O=C(Cn1c(-c2ccc([N+](=O)[O-])cc2)nc2ccccc21)NNC(=O)c1cccnc1,80.9%,77.2%,53.3%,86.5%,69%,83.8%,66.2%,65.3%,108%,
CCOC(=O)c1cc(-c2ccc([N+](=O)[O-])cc2)n(-c2ccc(C(=O)O)c(O)c2)c1C,50.2%,44.2%,53.5%,90.7%,23.5%,52%,54%,,90.5%,
CCN(C(=O)N1CCN(c2cc3c(cc2F)c(=O)c(C(=O)O)cn3C2CC2)CC1)c1nc(-c2ccc(Cl)cc2)cs1,10.2%,5.63% (active),28.9%,15.6%,10.1%,-28.2% (active),-26.7% (active),5.32% (active),40%,
Clc1ccc(Nc2nnc(COc3ccccc3)c3ccccc23)cc1,4.45% (active),1.32% (active),13.1%,22%,-0.2% (active),-96.1% (active),-27.7% (active),,4.73% (active),
COc1cc(/C=C\c2cc(/C=C\c3ccc(O)c(OC)c3)n(C(=O)COc3ccc(Cl)cc3Cl)n2)ccc1O,9.52% (active),2.93% (active),5.12% (active),29%,10.2%,,5.87% (active),,26.6%,16.3%
CCOC(=O)/C=C1\S/C(=N\Nc2cc(=O)[nH]c3ccc(Cl)cc23)N(c2ccccc2)C1=O,74.5%,102%,87.5%,90.6%,85.4%,98.9%,89.4%,84.4%,101%,
CCOC(=O)c1c(C)nc2c(c1N)CC(=O)N2Cc1cc(F)cc(Cl)c1,80.5%,77.1%,71.6%,100%,77.9%,74.9%,78%,96.5%,105%,
O=C1/C(=C/c2ccccc2Br)COc2ccc(O)c(O)c21,-1.56% (active),47.6%,23.2%,27%,15.6%,46.9%,6.99% (active),-76% (active),42.3%,
COC(C(=O)[C@@H](O)[C@@H](C)O)[C@@H]1Cc2cc3cc(O[C@H]4C[C@@H](O[C@H]5C[C@@H](O)[C@H](O)C(C)O5)[C@H](O)C(C)O4)cc(O)c3c(O)c2C(=O)[C@H]1O[C@H]1C[C@@H](O[C@H]2C[C@@H](O[C@H]3C[C@@H](OC)[C@H](O)C(C)O3)[C@@H](O)C(C)O2)[C@H](O)C(C)O1 (some centres undefined),102%,34.9%,35.7%,40.1%,42.5%,,0.169% (active),,30.7%,26.5%
OCCCC1CCN(C(Cc2ccccc2)c2ccccc2)CC1 (centres undefined),100%,76.5%,84.2%,101%,70.8%,101%,97.7%,93.2%,64.8%,
Cc1ccc(Sc2nnc(/N=C3\C(=O)Nc4ccccc43)s2)cc1,105%,111%,87.5%,101%,99.7%,107%,103%,97.8%,105%,
OCc1cccc(-c2ccc3ncc(-c4nc(NC5CC5)ncc4F)n3c2)c1,1.06% (active),4.87% (active),-40.8% (active),-0.451% (active),-10.3% (active),-77.2% (active),-84.4% (active),-1.7% (active),-45.5% (active),
COc1cccc([C@H]2c3[nH]c4ccccc4c3C[C@H]3C(=O)N(CCCCCCC(=O)NO)CC(=O)N23)c1,105%,56.7%,7.84% (active),68.4%,42.5%,,36.8%,49.4%,43%,
O=C1/C(=C/c2ccc(Cl)cc2)COc2ccc(O)c(O)c21,-1.01% (active),15.5%,18.2%,24.9%,-6% (active),56%,4.2% (active),-84.8% (active),60.2%,
CC[C@]12C=CCN3CC[C@@]4(c5cc(NC(=O)CCC(=O)OCc6cn(Cc7ccc(F)cc7)nn6)c(OC)cc5N(C)[C@H]4[C@@](O)(C(=O)OC)[C@@H]1OC(C)=O)[C@@H]32,105%,103%,97%,98.5%,93.8%,112%,98%,99.3%,109%,
CO/N=C(/C)c1ccc(NC(=O)CSc2nnc(-c3ccncc3)n2-c2ccccc2)cc1,73%,78%,-16.6% (active),30.4%,49.9%,25.2%,26.1%,65.5%,64.9%,
O=[N+]([O-])/C(=C/C=C/c1ccccc1)c1ccccc1,10.8%,26.9%,57.3%,85.9%,43.6%,82.4%,70.5%,-0.767% (active),12.6%,
O=C(O)c1ccc(-n2cc(/C=N/Nc3ccc(F)cc3)c(-c3cc4ccccc4oc3=O)n2)cc1,33.9%,91%,85.6%,89.2%,69.8%,93.6%,46.1%,46.6%,92.3%,
